Data published in PubChem BioAssay (NCATS).
Inconclusive results are not listed. Calls of active or inactive are those of the source. Calls come from the whole dose curve; as a rule, active = well fitted curve in the direction sought with a large enough effect; inconclusive = small, poorly fitted or top-dose-only effect, or another doubt; inactive = no such curve, though single readings can be large; an effect the other way counts as inactive or inconclusive.

Assays:
[1] = system: CRL-7250; experiment: Cytotoxic Profiling of Annotated Libraries Using Quantitative High-Throughput Screening (AID 1296008); conditions: Five cell lines viability, CellTiter-Glo ATP luminescence, 48-72 h; max response: stronger effect = lower value; note: nearly all actives have a fitted effect of over 60% in size; for max response: % is set by controls: 0 for no effect and ±100 for the full control effect
Outline: (§1)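 Compounds were pin-transferred onto cells and incubated 48 or 72 hr at 37 degree Celsius, 95% humidity. CellTiter-Glo was added, plates sat 10 min at room temperature, then ATP-coupled luminescence was imaged as the viability read-out.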

[2] = system: HEK293; experiment: as above; conditions: Five cell lines viability, CellTiter-Glo ATP luminescence, 48-72 h; max response: stronger effect = lower value
Outline: as §1

[3] = system: HaCat; experiment: as above; conditions: Five cell lines viability, CellTiter-Glo ATP luminescence, 48-72 h; max response: stronger effect = lower value
Outline: as §1

[4] = system: KB-3-1; experiment: as above; conditions: Five cell lines viability, CellTiter-Glo ATP luminescence, 48-72 h; max response: stronger effect = lower value
Outline: as §1

[5] = system: NIH3T3; experiment: as above; conditions: Five cell lines viability, CellTiter-Glo ATP luminescence, 48-72 h; max response: stronger effect = lower value
Outline: as §1

[6] = system: HACAT; experiment: qHTS assay to identify novel small-molecules to repurpose for Merkel cell carcinoma treatment (AID 1296009); conditions: MCC and control cell lines, CellTiter-Glo viability, 72 h; at 44.8 µM (top of the series) unless noted; note: nearly all actives have a fitted effect of over 60% in size
Outline: (§2)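 Luminescence from CellTiter-Glo, read 10 min after addition at room temperature, reported viability following a 72 hr, 37 degree celsius treatment with NPC or MIPE compounds in titration; values normalized to plate controls.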

[7] = system: NIH3T3; experiment: as above; conditions: MCC and control cell lines, CellTiter-Glo viability, 72 h; at 44.8 µM (top of the series) unless noted
Outline: as §2

[8] = system: C33A; experiment: Primary qHTS to identify gynecologic anti-cancer compounds using libraries of approved drugs and bioactive compounds (AID 1345084); conditions: Gynecologic cancer cell panel viability, ATPlite luminescence, 48 h; series mostly up to 57.5 µM; note: % is set by controls: 0 for no effect and ±100 for the full control effect; nearly all actives have a fitted effect of over 55% in size
Outline: (§3)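 Cells, 1,000 per well, plated 16 h, then exposed 48 h at 37 C to compounds. Viability by ATPlite luminescence after 15 min at room temperature.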

[9] = system: CAOV3; experiment: as above; conditions: Gynecologic cancer cell panel viability, ATPlite luminescence, 48 h; series mostly up to 57.5 µM
Outline: as §3

[10] = system: CASKI; experiment: as above; conditions: Gynecologic cancer cell panel viability, ATPlite luminescence, 48 h; series mostly up to 57.5 µM
Outline: as §3

[11] = system: Es-2; experiment: as above; conditions: Gynecologic cancer cell panel viability, ATPlite luminescence, 48 h; series mostly up to 57.5 µM
Outline: as §3

[12] = system: HeLa; experiment: as above; conditions: Gynecologic cancer cell panel viability, ATPlite luminescence, 48 h; series mostly up to 57.5 µM
Outline: as §3

[13] = system: Hek293T; experiment: as above; conditions: Gynecologic cancer cell panel viability, ATPlite luminescence, 48 h, control line for the selectivity index; series mostly up to 57.5 µM
Outline: as §3

[14] = system: JEG-3; experiment: as above; conditions: Gynecologic cancer cell panel viability, ATPlite luminescence, 48 h; series mostly up to 57.5 µM
Outline: as §3

[15] = system: OV90; experiment: as above; conditions: Gynecologic cancer cell panel viability, ATPlite luminescence, 48 h; series mostly up to 57.5 µM
Outline: as §3

CC(C)(O)c1ccc2c(c1)C(=O)C[C@H]1[C@](C)(C(=O)O)CCC[C@]21C
inactive: max response [1] -1.21% | max response [2] -10.2% | outcome [3] | max response [4] 5.87% | outcome [5] | outcome [6] | outcome [7] | Potency [8] | Potency [9] | outcome [10] | Potency [11] | Potency [12] | Potency [13] | Potency [14] | Potency [15]

CC(=O)OC1C(O)/C(C)=C\C2C(OC(=O)c3ccccc3)C(C)CC2(OC(C)=O)C(OC(C)=O)C(C)/C=C/C(C)(C)C1OC(C)=O (stereo not given)
inactive: max response [1] -1.02% | max response [2] -2.9% | outcome [3] | max response [4] 7.33% | outcome [5] | outcome [6] inactive [at 17.4 µM] | outcome [7] inactive [at 17.4 µM] | Potency [8] | Potency [9] | outcome [10] | Potency [11] | Potency [12] | Potency [13] | Potency [14] | Potency [15]

OC[C@H]1O[C@@H](OCc2ccccc2)[C@H](O)[C@@H](O)[C@@H]1O
inactive: max response [1] 0.468% | max response [2] -5.26% | outcome [3] | max response [4] 1.59% | outcome [5] | outcome [6] | outcome [7] | Potency [8] | Potency [9] | outcome [10] | Potency [11] | Potency [12] | Potency [13] | Potency [14] | Potency [15]

C=C1C(OC(C)=O)[C@@]23CCC4[C@](C)(C(=O)O)CCC[C@@]4(C)[C@]2(O)CC[C@H]1C3 (stereo not given in full)
inactive: max response [1] 1.93% | max response [2] -3.51% | outcome [3] | max response [4] 0.958% | outcome [5] | outcome [6] | outcome [7] | Potency [8] | Potency [9] | outcome [10] | Potency [11] | Potency [12] | Potency [13] | Potency [14] | Potency [15]

C=C(C)C1CCC2(C(=O)OC3OC(COC4OC(CO)C(O)C(O)C4O)C(OC4OC(C)C(O)C(O)C4O)C(O)C3O)CCC3(C(=O)O)C(CCC4C5(C)CCC(=O)C(C)(C)C5CCC43C)C12 (stereo not given)
inactive: max response [1] -1.47% | max response [2] -21.3% | outcome [3] | max response [4] 1.44% | outcome [5] | outcome [6] inactive [at 9.27 µM] | outcome [7] inactive [at 9.27 µM] | activity change, negative = cytotoxicity [8] 2.12% [at 11.6 µM] | activity change, negative = cytotoxicity [9] 1.66% [at 11.6 µM] | activity change, negative = cytotoxicity [10] -3.34% [at 11.6 µM] | activity change, negative = cytotoxicity [11] -14% [at 11.6 µM] | activity change, negative = cytotoxicity [12] 1.62% [at 11.6 µM] | activity change, negative = cytotoxicity [13] 0.77% [at 11.6 µM] | activity change, negative = cytotoxicity [14] -1.16% [at 11.6 µM] | activity change, negative = cytotoxicity [15] -0.071% [at 11.6 µM]

COc1cc([C@H]2OC[C@](O)(Cc3ccc(O[C@@H]4O[C@H](CO)[C@@H](O)[C@H](O)[C@H]4O)c(OC)c3)[C@@H]2CO)ccc1O
inactive: max response [1] -8.35% | max response [2] 1.25% | outcome [3] | max response [4] 0.848% | outcome [5] | outcome [6] inactive [at 17.4 µM] | outcome [7] inactive [at 17.4 µM] | Potency [8] | Potency [9] | outcome [10] | Potency [11] | Potency [12] | Potency [13] | Potency [14] | Potency [15]

CC(=O)c1ccc(O[C@@H]2OC[C@@H](O)[C@H](O)[C@H]2O[C@]2(CO)O[C@H](CO)[C@@H](O)[C@@H]2O)c(O)c1
inactive: outcome [1] | max response [2] 2.18% | outcome [3] | outcome [4] | outcome [5] | outcome [6] inactive [at 17.4 µM] | outcome [7] inactive [at 17.4 µM] | Potency [8] | Potency [9] | outcome [10] | Potency [11] | Potency [12] | Potency [13] | Potency [14] | Potency [15]

CC[C@H](NC(=O)c1c(O)c(-c2ccccc2)nc2ccccc12)c1ccccc1
inactive: outcome [1] | max response [2] -9.53% | outcome [3] | max response [4] -1.35% | outcome [5] | outcome [6] | outcome [7] | Potency [8] | Potency [9] | outcome [10] | Potency [11] | Potency [12] | Potency [13] | Potency [14] | Potency [15]
